# Data taken from PubChem BioAssay (NCI).
# This is part of a sample that, as a whole, favours compounds with a hit. Of some 83,000 tested, about 20% had one in any assay.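 Plates (96-well) were seeded with cells, treated with compound at one concentration, and incubated for 48 hours before percent growth was determined.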 Values without a mark were called inactive. Activity calls are given as the source filed them. The calls were made as follows: active = growth percent below 10; inactive = the rest.
# What was measured:
# Experiment in all cases: NCI-60 one-dose screen, 48 h (100 = growth as untreated, 0 = no growth, -100 = all killed)
# Details in all cases: 10 µM unless noted
# SR leukemia = tested on: SR leukemia
# RPMI-8226 leukemia = tested on: RPMI-8226 leukemia
# OVCAR-8 ovarian = tested on: OVCAR-8 ovarian
# OVCAR-5 ovarian = tested on: OVCAR-5 ovarian
# OVCAR-4 ovarian = tested on: OVCAR-4 ovarian
# SK-OV-3 ovarian = tested on: SK-OV-3 ovarian
# IGROV1 ovarian = tested on: IGROV1 ovarian
# OVCAR-3 ovarian = tested on: OVCAR-3 ovarian
# HS 578T breast = tested on: HS 578T breast
# NCI/ADR-RES ovarian = tested on: NCI/ADR-RES ovarian
Structure (SMILES),growth (SR leukemia),growth (RPMI-8226 leukemia),growth (OVCAR-8 ovarian),growth (OVCAR-5 ovarian),growth (OVCAR-4 ovarian),growth (SK-OV-3 ovarian),growth (IGROV1 ovarian),growth (OVCAR-3 ovarian),growth (HS 578T breast) [%],growth (NCI/ADR-RES ovarian)
CC1(C)NCCC[C@]2(C)[C@H]3CC[C@@H]4[C@H]5[C@H](C(=O)/C=C/c6ccccn6)CC[C@]5(CO)CC[C@@]4(C)[C@]3(C)CC[C@@H]12,-19.6% (active),-13.1% (active),47.6%,97.9%,35.9%,82.2%,63.4%,40.9%,70.8,76.8%
CC(C)(C)c1ccc(OCCCCCCCN2CCNCC2)cc1,-10.4% (active),-17% (active),71.3%,68.5%,54%,81.5%,52%,62%,24.9,71.7%
Fc1ccc(Nc2nnc(-c3ccc(Cl)cc3)o2)cc1,90.8%,99.8%,86.7%,98.3%,94.7%,77.4%,90.2%,110%,107,99%
COc1ccc(-c2cc(=O)oc3ccc(Cl)cc23)cc1F,11.2%,28.1%,20.3%,54.7%,55.9%,0.514% (active),43.1%,6.02% (active),20.1,6.24% (active)
NCCn1cc(-c2nc(-c3c[nH]c4ncccc34)cs2)c2ccccc21,62.6%,78.1%,86.7%,102%,68.2%,82.2%,50.2%,90.8%,84.4,98.1%
Cc1ccnc2c(OCc3ccccc3)cccc12,101%,99.2%,115%,93.1%,72.2%,112%,87.5%,92.8%,92.2,86.1%
Cc1ccc(S(=O)(=O)Nc2ccc(-c3cc(-c4cccc(F)c4)c(C#N)c(N)n3)cc2)cc1,8.01% (active),-3.27% (active),7.02% (active),45.5%,-63.4% (active),71.8%,-66.3% (active),-79.4% (active),31.4,41%
C/C(=N\Nc1cc(C)c2cc(C)ccc2n1)c1ccccn1,0.29% (active),-33.4% (active),-60% (active),-33.3% (active),-83.1% (active),25.4%,-35.9% (active),-40.6% (active),45.9,1.12% (active)
Cc1cc2nc3c4cc([N+](=O)[O-])cc([N+](=O)[O-])c4n(CCN(C)C)c3nc2cc1C,5.05% (active),67.5%,61.4%,87.8%,90.8%,90.2%,60.2%,92.6%,90.2,57.8%
N#C/C(=C\c1ccc(-c2ccccc2)o1)c1nc(-c2ccco2)cs1,103%,49.6%,96.9%,53.8%,11%,97.2%,43.1%,78.7%,95.7,95.5%
COc1cc2nc(Cl)nc(Nc3cccc(C(=O)/C=C/c4ccc(Cl)cc4)c3)c2cc1OC,10.4%,0.0429% (active),78.9%,85.5%,70.8%,89%,68.3%,48.8%,101,65.7%
COc1ccc(-c2nc3c(c(C)nn3-c3ccc(F)cc3)c(=O)[nH]2)cc1,15.9%,89.8%,60.7%,85.9%,-39.3% (active),31.5%,53.8%,55%,63.4,63.9%
COc1ccc2c(c1)c(-c1nc(-c3c[nH]c4ncccc34)cs1)cn2CCCN1CCCCC1,-38% (active),-33% (active),49.1%,77.4%,62.6%,61.7%,34.4%,27.8%,59.7,58.7%
O=C(N/N=C/c1ccccc1SSc1ccccc1/C=N/NC(=O)c1ccccc1)c1ccccc1,18.9%,31.1%,24.9%,85.2%,38.5%,43%,30.6%,31.1%,75.4,9.77% (active)
CC1(C)C(=O)CC[C@]2(C)[C@H]3C(=O)C=C4[C@@H]5C[C@@](C)(C(=O)NCCNCCN)CC[C@]5(C)CC[C@@]4(C)[C@]3(C)CC[C@@H]12,20%,91.1%,99.6%,108%,105%,104%,96.4%,104%,97.5,102%
CCc1cccc(CC)c1NC(=O)c1sc2nc3c(cc2c1N)CCCC3,18.2%,85.8%,84.7%,95.3%,78.2%,81.9%,64.5%,54.6%,65.2,45.3%
C=C(C)[C@@H]1CC[C@]2(C(=O)N3CCCNCC3)CC[C@]3(C)[C@H](CC[C@@H]4[C@@]5(C)CCC(=O)C(C)(C)[C@@H]5CC[C@]43C)[C@@H]12,8.04% (active),92%,95.6%,106%,92.3%,106%,93.6%,98.8%,94.2,91.8%
CNC(=O)c1cc(Oc2ccc3nc(NC(=O)Nc4ccc(Cl)cc4)sc3c2)ccn1,42.7%,81.7%,57.2%,92.3%,13%,–,83.6%,48.8%,30.1,83.6%
C=C(C)[C@@H]1CC[C@]2(C=NCCCNCCCCNCCCN)CC[C@]3(C)[C@H](CC[C@@H]4[C@@]5(C)CCCNC(C)(C)[C@@H]5CC[C@]43C)[C@@H]12,21.7%,107%,83.8%,112%,102%,–,112%,106%,104,91.8%
CC1(C)CC[C@]2(C(=O)Nc3ccccn3)CC[C@]3(C)C(=CC[C@@H]4[C@@]5(C)C/C(=C/c6ccncc6)C(=O)C(C)(C)[C@@H]5CC[C@]43C)[C@@H]2C1,8.26% (active),-0.291% (active),41.5%,75.5%,17.1%,71.8%,50.6%,12.6%,56.7,51.3%
O=C(/C=C\c1ccc2c(c1)OCO2)/C=C/c1ccc2c(c1)OCO2,10.5%,-9.97% (active),101%,108%,84.9%,92%,88.9%,69.5%,–,92.1%
C/C(=N/NC(N)=S)C(=O)O,90%,75.2%,71.2%,91.1%,85.5%,107%,56.7%,77%,–,65.3%
NS(=O)(=O)c1ccc(CCNC(=O)/C=C/c2ccc(Cl)cc2)cc1,75.6%,98.3%,95.1%,98.5%,87.1%,–,91.7%,105%,98.2,103%
O=C1C=Cc2ncccc2C1=O,12.2%,27.6%,87.8%,106%,111%,83.5%,105%,64.4%,–,84%
N#CCCCCCn1c2ccccc2c2c3c(c4c5ccccc5n(CCCCCC#N)c4c21)C(=O)N(O)C3=O,42.9%,37.7%,69.4%,109%,93.4%,–,75.2%,96.1%,92.7,85.9%
Cn1cc(-c2csc(-c3cn(CCNC(=O)OC(C)(C)C)c4ccccc34)n2)c2cccnc21,75.6%,42.1%,45%,115%,49.2%,94.9%,64.7%,86.3%,82.1,56%
Cn1cc(-c2csc(-c3cn(CCN)c4ccc(F)cc34)n2)c2cccnc21,2.79% (active),67.9%,72.1%,80.2%,54.6%,78%,39.6%,84.1%,77.9,78.3%
